This note sets out measurements from PubChem BioAssay (Tox21).

Test [1] is described as follows: qHTS assay to identify small molecule antagonists of the vitamin D receptor (VDR) signaling pathway - cell viability counter screen (AID 743225). Further: nearly all actives have a fitted effect of over 50% in size. Further: potency means the concentration at half of the fitted maximal effect. The procedure, abridged:
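Luminescent cell viability (CellTiter-Glo) in VDR-bla HEK 293T cells after 16 h compound exposure at 37C in the presence of 3 nM final 1-alpha,25-dihydroxy vitamin D3.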
(In general: qHTS replaces the single test concentration by a dilution series.)

Test [2] in a line: qHTS assay to identify small molecule agonists of the NFkB signaling pathway (AID 1159509; active means well fitted curve in the direction sought with a large enough effect in the signal ratio in the repeat runs, not every such curve was filed as active; the % refers to the signal ratio; further: on the % scale 0 is the no-effect control and ±100 the full control effect). The procedure, abridged:
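After overnight attachment, reporter cells received test compounds, DMSO or positive controls and were incubated 5 hr at 37 C. FRET substrate was then added for 1.5 hr at room temperature before dual-emission fluorescence reading.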

Test [3] in a line: qHTS assay to identify small molecule agonists of the NFkB signaling pathway - cell viability counter screen (AID 1159515; calls by dose curve; further: on the % scale 0 is the no-effect control and ±100 the full control effect; nearly all actives have a fitted effect of over 55% in size). In short, it runs like this: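 Multiplexed viability readout: after the 5 hr compound exposure and 1.5 hr FRET substrate step, CellTiter-Glo reagent went into the same NFkB-bla ME-180 wells; ATP luminescence was measured after 30 min at room temperature.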

Test [4] in a line: qHTS assay to identify small molecule agonists of the endoplasmic reticulum stress response signaling pathway - cell viability counter screen (AID 1159517; calls by dose curve;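 further: HeLa cells carrying an ER stress response element beta-lactamase reporter; on the % scale 0 is the no-effect control and ±100 the full control effect; nearly all actives have a fitted effect of over 50% in size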). In short, it runs like this:
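Luminescence readout: CellTiter-Glo, 30 min RT, same wells as the ESRE-bla reporter read. HeLa ESRE-bla, 1,500 cells/well, o/n 37 C; cpd 5 hr 37 C/5% CO2.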

Test [5] addresses Nuclear receptor ROR-gamma (Homo sapiens) (UniProt P51449). In words: qHTS assay to identify small molecule antagonists of the retinoid-related orphan receptor gamma (ROR-gamma) signaling pathway (AID 1159521; further: nearly all actives have a fitted effect of over 50% in size; further: potency means the concentration at half of the fitted maximal effect). The procedure, abridged:
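CHO cells expressing RORγ under a TET-on promoter, luciferase under RORE control. Dox 1 uM final, 16 h; compounds added 2 h prior. Luminescence decrease measured.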

Test [6] concerns the target Retinoic acid receptor RXR-alpha (Homo sapiens) (UniProt P19793). In words: qHTS assay to identify small molecule agonists of the RXR signaling pathway (AID 1159527; calls by dose curve; further: on the % scale 0 is the no-effect control and ±100 the full control effect; nearly all actives have a fitted effect of over 35% in size). The procedure, abridged: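 Beta-lactamase reporter assay, agonist format. Engineered HEK 293T line, charcoal-stripped FBS at 2%, overnight (16 hr) exposure, fluorescence at 460 and 530 nm after 405 nm excitation.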

The nature of test [7]: qHTS assay to identify small molecule agonists of the RXR signaling pathway - cell viability counter screen (AID 1159529). Further: nearly all actives have a fitted effect of over 50% in size. Further: potency means the concentration at half of the fitted maximal effect. In short, it runs like this:
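Same-well viability check after the LiveBLAzer FRET read: CellTiter-Glo added, luminescence measured after 30 min at room temperature. Reporter HEK 293T cells had been treated with compounds for 16 hr following a 5 hr preincubation.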

Test [8] is described as follows: qHTS assay to identify small molecule antagonists of the retinoid acid receptor (RAR) signaling pathway - cell viability counter screen (AID 1159551). Further: on the % scale 0 is the no-effect control and ±100 the full control effect; nearly all actives have a fitted effect of over 35% in size. The procedure, abridged:
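Cytotoxicity counter screen in C3RL4 cells: 6 h compound exposure with 1 uM retinol (final), viability from cellular ATP by luminescence.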

A short description of test [9]: qHTS assay to identify small molecule antagonists of the retinoic acid receptor (RAR) signaling pathway (AID 1159552; further: nearly all actives have a fitted effect of over 50% in size; further: potency means the concentration at half of the fitted maximal effect). The procedure, abridged:
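Readout: luciferase luminescence, 30 min post-reagent at RT. Setup: C3RL4 RARE reporter cells, compounds plus retinol 1 uM final, 6 hr incubation at 37 C and 5% CO2.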

The nature of test [10]: qHTS assay to identify small molecule agonists of the AP-1 signaling pathway - cell viability counter screen (AID 1159525; calls by dose curve; further: nearly all actives have a fitted effect of over 55% in size). In short, it runs like this: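 ME-180 AP-1-bla, 2500 cells/well, Opti-MEM + 0.5% dialyzed FBS; overnight 37 °C; cpd 15-pt titration, 5 h 37 °C; CellTiter-Glo 30 min RT; luminescence read; normalised to TOAB and DMSO controls.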
Test [11] is described as follows: qHTS assay to identify small molecule agonists of the AP-1 signaling pathway (AID 1159526; calls by dose curve; further: on the % scale 0 is the no-effect control and ±100 the full control effect).
A short description of test [12]: qHTS assay to identify small molecule agonists of the retinoic acid receptor (RAR) signaling pathway (AID 1159553). Further: potency means the concentration at half of the fitted maximal effect. The settings on record: C3RL4 RARE luciferase reporter, agonist, 6 h; activation: at 73.3 µM (top of the series). The procedure, abridged: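 Agonist activity was scored in C3RL4 cells bearing a retinoic acid response element luciferase construct. Cells were treated with compounds for 6 hr at 37 C, and luciferase signal was measured as luminescence.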

Test [13] is described as follows: qHTS assay to identify small molecule antagonists of the retinoid-related orphan receptor gamma (ROR-gamma) signaling pathway - cell viability counter screen (AID 1159520). Further: nearly all actives have a fitted effect of over 50% in size. Further: potency means the concentration at half of the fitted maximal effect. The procedure, abridged:
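Tet-on ROR gamma CHO cells (1,000/well) were plated 4 hr, given compounds in DMSO for 2 hr at 37 C, then induced with 1 uM final doxycycline for 16 hr. Viability was read as ATP by CellTiter-Glo luminescence after 30 min.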

A short description of test [14]: qHTS assay to identify small molecule antagonists of the estrogen related receptor (ERR) signaling pathway - cell viability counter screen (AID 1224818). Further: on the % scale 0 is the no-effect control and ±100 the full control effect. The procedure, abridged: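 Cells carrying the ERR pathway reporter were seeded and incubated for 6 hours before compound addition. After a 17.5-hour exposure at 37 C, live-cell protease activity was measured by CellTiter-Fluor fluorescence following 30 minutes of incubation.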

Test [15] in a line: qHTS assay to identify small molecule antagonists of the estrogen related receptor signaling pathway with the pleiotropic PPARgamma coactivator (PGC) cell viability counter screen (AID 1224822; further: on the % scale 0 is the no-effect control and ±100 the full control effect). In short, it runs like this: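 Seed PGC/ERR cells (2,000/well); incubate 6 h at 37 C/5% CO2; pin-transfer compounds in DMSO; incubate 17.5 h at 37 C; add CellTiter-Fluor; after 30 min read fluorescence.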

Inconclusive results are not listed. Unmarked numbers belong to inactive results. Calls of active or inactive are those of the source. Unless noted, the call rests on the fitted dose curve; in most records, active means well fitted curve in the direction sought with a large enough effect in the repeat runs; inconclusive means weak or mixed curves; inactive means no such curve, though single readings can be large; an effect the other way counts as inactive or inconclusive.

Chain of Retinoic acid receptor RXR-alpha (Homo sapiens) (P19793 whole entry, looked up): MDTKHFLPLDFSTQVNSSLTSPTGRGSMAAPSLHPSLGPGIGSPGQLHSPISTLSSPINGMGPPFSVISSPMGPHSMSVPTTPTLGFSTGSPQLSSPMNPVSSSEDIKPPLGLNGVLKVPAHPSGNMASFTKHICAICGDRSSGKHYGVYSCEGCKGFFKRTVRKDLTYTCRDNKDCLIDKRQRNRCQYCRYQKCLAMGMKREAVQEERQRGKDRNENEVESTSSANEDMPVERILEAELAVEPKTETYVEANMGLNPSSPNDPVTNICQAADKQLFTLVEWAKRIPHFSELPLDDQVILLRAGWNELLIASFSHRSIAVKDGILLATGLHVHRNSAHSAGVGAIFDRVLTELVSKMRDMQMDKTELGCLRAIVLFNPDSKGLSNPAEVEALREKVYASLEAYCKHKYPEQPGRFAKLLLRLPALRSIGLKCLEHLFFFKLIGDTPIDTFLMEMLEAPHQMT

Consider `CC(=O)[C@H]1[C@H](C#N)C[C@H]2[C@@H]3CC=C4C[C@@H](O)CC[C@]4(C)[C@H]3CC[C@@]21C`, for which the Potency result in test [1], in test [2], in [3], in test [4], in test [5] and in test [6] was “inactive” each time. In addition, the Potency entry in [7], in test [8] and in [9] was “inactive” in each case.
For `C/C=C\C/C=C/CCCCCCCCOC(C)=O`, the Potency entry in [2], in test [3], in test [4], in [5] and in test [8] was “inactive” throughout.
As for `O=C(OCC(O)CO)c1ccccc1Nc1ccnc2cc(Cl)ccc12` (stereo not drawn), the Potency entry in test [1], in test [2], in test [3], in test [4], in test [10] and in test [11] was “inactive” throughout. For the same compound, the Potency entry in test [7], in [8] and in test [9] was “inactive” in each case.
Turning to `CC1(C)[C@H](C(=O)O)N2C(=O)C[C@H]2S1(=O)=O`, the Potency entry in test [2], in [3], in test [4], in [5], in [10] and in [7] was “inactive” each time. Moreover, the Potency result in test [8], in [9] and in test [12] was “inactive” each time.
In the case of `C[C@@]12CCC[C@H]1[C@@H]1CC[C@H]3C[C@@H](O)CC[C@]3(C)[C@H]1CC2`, the Potency entry in test [1], in test [2], in test [3], in [4], in test [8] and in test [9] was “inactive” throughout. Further, the Potency in [5] was 13.3 µM (active).
As to `C/C=C(/C(=C/C)c1ccc(O)cc1)c1ccc(O)cc1`, the Potency result in test [1], in [2], in [3], in test [4], in test [5] and in test [11] was “inactive” each time. The Potency result in test [8] and in test [12] was “inactive” throughout.
On to `CC(C)(C)C(=O)C(=O)O`, for which the Potency result in test [1], in test [2], in test [3], in test [13], in [5] and in test [10] was “inactive” throughout. For the same compound, the Potency entry in [11], in test [6], in test [7], in test [8], in test [9] and in [12] was “inactive” in each case.
Take `Cc1cc(=O)c2c(O)c3c(O)cc(=O)c4c3c3c(cc(O)c1c23)C(C)(C)C=4O`: the Potency result in test [2] and in [3] was “inactive” in each case. In addition, the figures for the Potency in test [13] and in test [5] were 1.64 µM (active) and 0.82 µM (active), respectively. Also, the viability change, negative = cytotoxic in test [10] is 5.76% [at 15.8 µM]. Further, in test [11], the activation was -0.228% [at 15.8 µM]. Moreover, in test [9], the activity, negative = inhibition is -5.37% [at 19 µM].
Take `c1csc(SSc2cccs2)c1`: the Potency result in test [2], in test [3], in [4] and in [10] was “inactive” in each case. Moreover, the Potency was 24.3 µM (active) in test [5], 38.9 µM (active) in test [7] and 9.69 µM (active) in test [9].
As for `CCCCCCCCN`, the Potency result in test [1], in test [2], in [3], in test [13], in test [5] and in [10] was “inactive” each time. In addition, the Potency result in test [11], in test [6], in test [7], in test [8], in test [9] and in test [12] was “inactive” each time.
With `CN1C(C(=O)Nc2ccccn2)=C(O)c2sccc2S1(=O)=O`, the Potency entry in test [2], in test [3], in test [4], in test [5], in test [6] and in test [7] was “inactive” each time. Also, the Potency result in test [8] and in [9] was “inactive” each time. In test [12], the Potency is 29.8 µM (active).
For `COc1cc(Nc2c(C#N)cnc3cc(OCCCN4CCN(C)CC4)c(OC)cc23)c(Cl)cc1Cl`, the figures for the Potency in [1] and in test [7] were 19 µM (active) and 8.49 µM (active), respectively. The Potency entry in test [2], in test [3], in test [4], in test [5] and in [8] was “inactive” each time.
On to `CC(C)COCC(CN(Cc1ccccc1)c1ccccc1)N1CCCC1` (stereo not drawn), for which the Potency result in test [2], in test [3] and in [4] was “inactive” throughout. The Potency was 23.7 µM (active) in [5] and 19 µM (active) in test [7]. Moreover, the compound was called inactive in test [14] and in test [15].
